Experimental data: PubChem BioAssay (NCATS)
“And” between values parts separate entries of the source, which are not always exact repeats. Equal entries are not always repeated. Inconclusive results are not listed. The source made the active and inactive calls. Calls follow the shape of the dose curve; as a rule, active = well fitted curve in the direction sought with a large enough effect; inconclusive = small, poorly fitted or top-dose-only effect, or another doubt; inactive = no such curve, though single readings can be large; an effect the other way counts as inactive or inconclusive.

Assays:
W2 = experiment: qHTS profiling for inhibitors of Plasmodium falciparum proliferation (AID 504749); also: nearly all actives have a fitted effect of over 60% in size; also: potency is read from the fitted curve at half-maximal effect; conditions: P. falciparum in erythrocytes, SYBR Green DNA, 72 h; series mostly up to 28.7 µM
Procedure, shortened: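 Fluorescence of SYBR Green-bound parasite DNA, read at 485/535 nm, served as the growth measure. Infected erythrocytes were cultured with compound 72 h; artemisinin (0.29 uM) and DMSO wells defined the normalization range.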

CRL-7250 = normal cell line; experiment: Cytotoxic Profiling of Annotated Libraries Using Quantitative High-Throughput Screening (AID 1296008); conditions: Five cell lines viability, CellTiter-Glo ATP luminescence, 48-72 h; max response: hits give low values; also: nearly all actives have a fitted effect of over 60% in size; also: potency is read from the fitted curve at half-maximal effect; as to max response: % is scaled to controls: 0 for no effect and ±100 for the full control effect
Procedure, shortened: (§1)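 Compounds were pin-transferred onto cells and incubated 48 or 72 hr at 37 degree Celsius, 95% humidity. CellTiter-Glo was added, plates sat 10 min at room temperature, then ATP-coupled luminescence was imaged as the viability read-out.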

HaCat [1] = experiment: as above; conditions: Five cell lines viability, CellTiter-Glo ATP luminescence, 48-72 h; max response: hits give low values
Procedure, shortened: as §1

NIH3T3 [2] = experiment: as above; conditions: Five cell lines viability, CellTiter-Glo ATP luminescence, 48-72 h; max response: hits give low values
Procedure, shortened: as §1

MCC-13 = experiment: qHTS assay to identify novel small-molecules to repurpose for Merkel cell carcinoma treatment (AID 1296009); conditions: MCC and control cell lines, CellTiter-Glo viability, 72 h; series mostly up to 46 µM; also: nearly all actives have a fitted effect of over 60% in size; also: potency is read from the fitted curve at half-maximal effect
Procedure, shortened: (§2)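 Luminescence from CellTiter-Glo, read 10 min after addition at room temperature, reported viability following a 72 hr, 37 degree celsius treatment with NPC or MIPE compounds in titration; values normalized to plate controls.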

MCC-26 = experiment: as above; conditions: MCC and control cell lines, CellTiter-Glo viability, 72 h; series mostly up to 46 µM
Procedure, shortened: as §2

MKL-1 = experiment: as above; conditions: MCC and control cell lines, CellTiter-Glo viability, 72 h; series mostly up to 46 µM
Procedure, shortened: as §2

MKL-2 = experiment: as above; conditions: MCC and control cell lines, CellTiter-Glo viability, 72 h; series mostly up to 46 µM
Procedure, shortened: as §2

NIH3T3 [3] = experiment: as above; conditions: MCC and control cell lines, CellTiter-Glo viability, 72 h; at 44.8 µM (top of the series)
Procedure, shortened: as §2

UISO = experiment: as above; conditions: MCC and control cell lines, CellTiter-Glo viability, 72 h; series mostly up to 46 µM
Procedure, shortened: as §2

WaGa = experiment: as above; conditions: MCC and control cell lines, CellTiter-Glo viability, 72 h; series mostly up to 46 µM
Procedure, shortened: as §2

C33A = experiment: Primary qHTS to identify gynecologic anti-cancer compounds using libraries of approved drugs and bioactive compounds (AID 1345084); conditions: Gynecologic cancer cell panel viability, ATPlite luminescence, 48 h; series mostly up to 57.5 µM; also: % is scaled to controls: 0 for no effect and ±100 for the full control effect; nearly all actives have a fitted effect of over 55% in size
Procedure, shortened: (§3)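 48 h compound exposure at 37 C, 5% CO2; five-point qHTS. ATPlite luminescence readout of cell ATP.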

CASKI = experiment: as above; conditions: Gynecologic cancer cell panel viability, ATPlite luminescence, 48 h; series mostly up to 57.5 µM
Procedure, shortened: as §3

Es-2 = experiment: as above; conditions: Gynecologic cancer cell panel viability, ATPlite luminescence, 48 h; series mostly up to 57.5 µM
Procedure, shortened: as §3

HeLa = experiment: as above; conditions: Gynecologic cancer cell panel viability, ATPlite luminescence, 48 h; series mostly up to 57.5 µM
Procedure, shortened: as §3

HEK293 = experiment: Cytotoxic Profiling of Annotated Libraries Using Quantitative High-Throughput Screening (AID 1296008); conditions: Five cell lines viability, CellTiter-Glo ATP luminescence, 48-72 h; max response: hits give low values; also: nearly all actives have a fitted effect of over 60% in size; also: potency is read from the fitted curve at half-maximal effect; as to max response: % is scaled to controls: 0 for no effect and ±100 for the full control effect
Procedure, shortened: as §1

KB-3-1 = experiment: as above; conditions: Five cell lines viability, CellTiter-Glo ATP luminescence, 48-72 h; max response: hits give low values
Procedure, shortened: as §1

HACAT [4] = experiment: qHTS assay to identify novel small-molecules to repurpose for Merkel cell carcinoma treatment (AID 1296009); conditions: MCC and control cell lines, CellTiter-Glo viability, 72 h; at 44.8 µM (top of the series) unless noted; also: nearly all actives have a fitted effect of over 60% in size; also: potency is read from the fitted curve at half-maximal effect
Procedure, shortened: as §2

CAOV3 = experiment: Primary qHTS to identify gynecologic anti-cancer compounds using libraries of approved drugs and bioactive compounds (AID 1345084); conditions: Gynecologic cancer cell panel viability, ATPlite luminescence, 48 h; series mostly up to 57.5 µM; also: % is scaled to controls: 0 for no effect and ±100 for the full control effect; nearly all actives have a fitted effect of over 55% in size
Procedure, shortened: as §3

HEK293T = experiment: qHTS assay to identify novel small-molecules to repurpose for Merkel cell carcinoma treatment (AID 1296009); conditions: MCC and control cell lines, CellTiter-Glo viability, 72 h; at 44.8 µM (top of the series) unless noted; also: nearly all actives have a fitted effect of over 60% in size; also: potency is read from the fitted curve at half-maximal effect
Procedure, shortened: as §2

CC(C)CCCC(C)N (configuration not stated)
active: Potency (CRL-7250) 33.5 µM
inactive: Potency (W2) | max response (HaCat [1]) -0.769% | outcome (NIH3T3 [2]) | Potency (MCC-13) | Potency (MCC-26) | Potency (MKL-1) | Potency (MKL-2) | outcome (NIH3T3 [3]) | Potency (UISO) | Potency (WaGa) | Potency (C33A) | Potency (CASKI) | Potency (Es-2) | Potency (HeLa)

C[C@@H](O)[C@H]1C(=O)N2C(C(=O)O)=C([C@H]3CCCO3)S[C@H]12
inactive: max response (HEK293) -1.4% | outcome (HaCat [1]) | max response (KB-3-1) 3.93% | outcome (NIH3T3 [2]) | outcome (HACAT [4]) | Potency (MCC-13) | Potency (MCC-26) | Potency (MKL-1) | Potency (MKL-2) | outcome (NIH3T3 [3]) | Potency (UISO) | Potency (WaGa) | Potency (C33A) | Potency (CASKI) | Potency (Es-2) | Potency (HeLa)

CC(C)(Cc1c[nH]c2ccccc12)NCC(O)COc1ccccc1C#N (configuration not stated)
inactive: max response (CRL-7250) -4.9% | max response (HaCat [1]) -15.6% | max response (KB-3-1) 19.5% | max response (NIH3T3 [2]) -8.73% | Potency (MCC-13) | Potency (MCC-26) | Potency (MKL-1) | Potency (MKL-2) | Potency (C33A) | Potency (CAOV3) | Potency (CASKI) | Potency (Es-2) | Potency (HeLa)
active: Potency (W2) 3.79 µM

CO[C@H]1C=CO[C@@]2(C)Oc3c(C)c(O)c4c(O)c(c(/C=N/N5CCN(C)CC5)c(O)c4c3C2=O)NC(=O)/C(C)=C\C=C[C@H](C)[C@H](O)[C@@H](C)[C@@H](O)[C@@H](C)[C@H](OC(C)=O)[C@@H]1C
active: Potency (MKL-1) 21.1 µM
inactive: max response (CRL-7250) 1.9% | max response (HaCat [1]) -21.6% | max response (KB-3-1) -19.7% | max response (NIH3T3 [2]) -0.808% | Potency (MCC-13) | Potency (MCC-26) | Potency (C33A) | Potency (CAOV3) | Potency (CASKI) | Potency (Es-2) | Potency (HeLa)

COc1cc(C(=O)N2CCCCCCC2)cc(OC)c1OC
inactive: Potency (W2) | max response (HEK293) 0.115% | outcome (HaCat [1]) | max response (KB-3-1) -4.88% | max response (NIH3T3 [2]) 2.92% | outcome (HACAT [4]) | Potency (MCC-13) | Potency (MCC-26) | Potency (MKL-1) | Potency (MKL-2) | Potency (UISO) | Potency (WaGa) | Potency (C33A) | Potency (CASKI) | Potency (Es-2) | Potency (HeLa)

O=C1OC(CN2CCOCC2)CN1/N=C/c1ccc([N+](=O)[O-])o1 (configuration not stated)
inactive: outcome (CRL-7250) | max response (HaCat [1]) 2.11% | max response (KB-3-1) 2.54% | max response (NIH3T3 [2]) -5.18% | Potency (MCC-13) | Potency (MCC-26) | Potency (UISO) | Potency (WaGa) | Potency (C33A) | Potency (CAOV3) | Potency (CASKI) | Potency (Es-2) | Potency (HeLa)

CC(=O)Nc1ccc(OC(=O)c2ccccc2OC(C)=O)cc1
inactive: Potency (W2) | outcome (HEK293) | outcome (HaCat [1]) | max response (KB-3-1) -4.86% | outcome (NIH3T3 [2]) | outcome (HACAT [4]) | outcome (HEK293T) | Potency (MCC-13) | Potency (MCC-26) | Potency (MKL-1) | Potency (MKL-2) | outcome (NIH3T3 [3]) | Potency (UISO) | Potency (WaGa) | Potency (C33A) | Potency (CASKI) | Potency (Es-2) | Potency (HeLa)

O=C(Nc1cccc(C2=NCCN2)c1)Nc1cccc(C2=NCCN2)c1
active: Potency (W2) 1.69 µM
inactive: outcome (CRL-7250) | max response (HaCat [1]) -0.992% | max response (KB-3-1) -7.99% | max response (NIH3T3 [2]) 1.41% | Potency (MCC-13) | Potency (MCC-26) | Potency (MKL-1) | Potency (MKL-2) | Potency (UISO) | Potency (WaGa) | Potency (C33A) | Potency (CAOV3) | Potency (CASKI) | Potency (Es-2) | Potency (HeLa)

c1ccc(-c2nc[nH]c2-c2ccccc2)cc1
inactive: Potency (W2) | max response (CRL-7250) -18.7% | max response (HaCat [1]) -29.5% | max response (KB-3-1) 23.6% | max response (NIH3T3 [2]) -7.14% | Potency (MCC-13) | Potency (MCC-26) | Potency (MKL-1) | Potency (MKL-2) | Potency (UISO) | Potency (WaGa) | Potency (CAOV3) | Potency (CASKI) | Potency (Es-2) | Potency (HeLa)

CO[C@]12C[C@@H](COC(=O)c3cncc(Br)c3)CN(C)[C@@H]1Cc1cn(C)c3cccc2c13
inactive: max response (HEK293) -26.4% | outcome (HaCat [1]) | max response (KB-3-1) 9.31% | max response (NIH3T3 [2]) 0.842% | outcome (HACAT [4]) | Potency (MCC-13) | Potency (MCC-26) | Potency (MKL-1) | Potency (MKL-2) | Potency (UISO) | Potency (WaGa) | Potency (C33A) | Potency (CASKI) | Potency (Es-2) | Potency (HeLa)
active: Potency (W2) 6.75 µM

CCOc1ccccc1OCCN[C@H](C)Cc1ccc(OC)c(S(N)(=O)=O)c1
inactive: max response (HEK293) -5.03% | outcome (HaCat [1]) | max response (KB-3-1) 4.78% | max response (NIH3T3 [2]) 2.8% | outcome (HACAT [4]) | Potency (MCC-13) | Potency (MCC-26) | Potency (MKL-1) | Potency (MKL-2) | Potency (UISO) | Potency (WaGa) | Potency (C33A) | Potency (CAOV3) | Potency (CASKI) | Potency (Es-2) | Potency (HeLa)

O=C(CCCN1CC=C(n2c(=O)[nH]c3ccccc32)CC1)c1ccc(F)cc1
active: Potency (UISO) 26.6 µM
inactive: max response (CRL-7250) -30.7% | max response (HaCat [1]) -9.03% and -18.9% | max response (KB-3-1) 3.95% and 1.87% | max response (NIH3T3 [2]) -10.6% | Potency (MCC-26) | Potency (MKL-1) | Potency (MKL-2) | Potency (C33A) | Potency (CASKI) | Potency (Es-2) | Potency (HeLa)

Cc1cccc(C)c1NC(=O)CN1CCCC1
inactive: max response (HEK293) 0.0979% | outcome (HaCat [1]) | max response (KB-3-1) 8.28% | max response (NIH3T3 [2]) 1.81% | outcome (HACAT [4]) | Potency (MCC-13) | Potency (MCC-26) | Potency (MKL-1) | Potency (MKL-2) | Potency (UISO) | Potency (WaGa) | Potency (C33A) | Potency (CAOV3) | Potency (CASKI) | Potency (Es-2) | Potency (HeLa)

C=C[C@H]1CN2CC[C@H]1C[C@H]2[C@H](O)c1ccnc2ccc(OC)cc12
inactive: max response (HaCat [1]) -3.94% | max response (KB-3-1) 4.92% and -14.4% and -25.6% | max response (NIH3T3 [2]) -2.33% | Potency (MCC-13) | Potency (MCC-26) | Potency (MKL-1) | Potency (MKL-2) | Potency (UISO) | Potency (C33A) | Potency (CASKI) | Potency (Es-2) | Potency (HeLa)
